Source: PubChem BioAssay
GLA spleen mod = qHTS Assay for Inhibitors and Activators of Human alpha-Galactosidase From Spleen Homogenate; Potency, µM (doses to about 80 µM), without a hit: top-dose activity change, negative = inhibition, usual class: inhibitors; hit rate 0.008% among 240,000; human spleen homogenate, 4MU-alpha-Gal fluorescence, 40 min; AID 2107, 2009; Alpha-galactosidase A (Homo sapiens), P06280;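 also: potency is read from the fitted curve at half-maximal effect; 0% = enzyme with vehicle and -100% = no enzyme basal signal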
Target sequence (P06280 32-429 limits assumed): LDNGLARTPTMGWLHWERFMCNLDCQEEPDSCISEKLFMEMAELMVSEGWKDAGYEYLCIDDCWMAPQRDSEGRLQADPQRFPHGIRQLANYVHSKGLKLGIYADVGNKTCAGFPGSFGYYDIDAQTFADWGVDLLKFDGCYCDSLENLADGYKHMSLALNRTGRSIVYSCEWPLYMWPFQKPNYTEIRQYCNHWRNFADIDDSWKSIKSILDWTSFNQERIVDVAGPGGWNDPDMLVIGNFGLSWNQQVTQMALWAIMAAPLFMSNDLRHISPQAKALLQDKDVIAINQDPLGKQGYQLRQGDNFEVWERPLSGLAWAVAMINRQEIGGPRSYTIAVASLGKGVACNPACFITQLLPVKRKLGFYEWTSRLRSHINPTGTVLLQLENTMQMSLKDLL
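qHTS titration in buffer at pH 5.0. Alpha-galactosidase activity in spleen homogenate was measured via 4-methylumbelliferone release from 1 mM fluorogenic substrate after 40 min at 37C and a pH 10 stop. AC50 came from Hill fits of control-normalized data.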
PNC inhibitor = High Content Assay for Compounds that inhibit the Assembly of the Perinucleolar Compartment. hit rate 3.1% among 140,000. activity change (PNC), negative = inhibition, % at 10 µM. PC3M PTB-GFP, PNC prevalence imaging, 16 h; hits give low values;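 active = readout at or below -70, meaning at least 70% loss of cells showing the perinucleolar compartment, a nuclear body marking cancer cells; inconclusive = readout between -30 and a set limit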;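 also: plate controls were DMSO wells for no effect and camptothecin positive control wells for full effect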
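Read-out is percentage of cells bearing a perinucleolar compartment, from automated 20x imaging of fixed, Hoechst-stained PC3M PTB-GFP cells. Cells were seeded 4 h, then exposed 16 h to compound (23 nl of library stock) in duplicate plates.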
HPGD block = qHTS Assay for Inhibitors of HPGD (15-Hydroxyprostaglandin Dehydrogenase); hit rate 4.3% among 150,000; purified HPGD, NADH fluorescence kinetic, PGE2 substrate; 15-hydroxyprostaglandin dehydrogenase [NAD(+)] (Homo sapiens), P15428; Potency, µM, inactives show at the highest dose activity change, negative = inhibition, usual class: inhibitors; active = well fitted inhibition curve with a large enough effect, not every such curve was filed as active; inconclusive = small, poorly fitted or top-dose-only effect, or another doubt; inactive = no such curve, though single readings can be large or run the other way; also: potency is read from the fitted curve at half-maximal effect
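NADH formation kinetics: reaction with 30 uM PGE2 and 1 mM NAD+ (final), 20 nM enzyme, Tris-HCl pH 8 with Tween 20, after 15 min compound preincubation at room temperature. Fluorescence change, last versus first of five reads.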
GLA inh pH 4.5 = qHTS Assay for Inhibitors of Human alpha-Galactosidase at pH 4.5; Alpha-galactosidase A (Homo sapiens), P06280; purified enzyme, 4-MU-alpha-Gal fluorescence, pH 4.5; activity change, negative = inhibition, % at 105 µM; 230,000 tested, under 10 active; AID 1467, 2008;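 also: 0% = full activity with enzyme and -100% = basal without enzyme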
ALDH1A1 block = qHTS Assay for Inhibitors of Aldehyde Dehydrogenase 1 (ALDH1A1); Aldehyde dehydrogenase 1A1 (Homo sapiens), P00352; Potency, µM (series often up to 75.3 µM), without a hit: at the top dose activity, negative = inhibition, most hits filed as inhibitors; hit rate 7.3% among 220,000; Purified ALDH1A1, NADH fluorescence, propionaldehyde substrate; active = well fitted inhibition curve with a large enough effect, not every such curve was filed as active; inconclusive = small, poorly fitted or top-dose-only effect, or another doubt; inactive = no such curve, though single readings can be large or run the other way;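 also: potency is read from the fitted curve at half-maximal effect; plate controls were no enzyme wells and a reference inhibitor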
ALOX12 inhib = qHTS Assay for Inhibitors of 12-hLO (12-human lipoxygenase); Polyunsaturated fatty acid lipoxygenase ALOX12 (Homo sapiens), P18054; purified 12-hLO, xylenol orange hydroperoxide absorbance; Potency, µM (series often up to 57.1 µM), without a hit: at the top dose activity change, negative = inhibition, hits mostly inhibitors; hit rate 0.12% among 150,000; AID 1452, 2008; also: potency is read from the fitted curve at half-maximal effect; nearly all actives have a fitted effect of over 55% in size
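Purified human 12hLO (150 nM final) was preincubated with compounds for 15 min at room temperature in 25 mM Hepes pH 7.0, 0.01% Triton X-100, then reacted with 40 uM arachidonic acid for 30 min. Hydroperoxide was detected with ferrous iron/xylenol orange.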
Starred values were filed as active, the others as inactive; ? = inconclusive; / = not tested or not shown; [ ] = another dose, or the depositor's remark. Compounds with a hit are over-represented: about 10% of the library has one in this group of screens. Unless noted, calls follow the shape of the dose curve; as a rule, active = well fitted curve in the direction sought with a large enough effect; inconclusive = small, poorly fitted or top-dose-only effect, or another doubt; inactive = no such curve, though single readings can be large; an effect the other way counts as inactive or inconclusive. Unless noted, % is scaled to controls: 0 for no effect and ±100 for the full control effect.

SMILES	GLA spleen mod	PNC inhibitor	HPGD block	GLA inh pH 4.5	ALDH1A1 block	ALOX12 inhib
COc1ccc(C2=CC3=C(Br)C(=O)C(C)(OC(=O)CCc4ccccc4)C(=O)C3=CO2)cc1 (stereo not drawn)	7.8%	/	-8.2%	-3.7	3.0%	0.6%
CC(Sc1ccccn1)C(=O)Nc1ccccc1 (stereo not drawn)	1.6%	?	28.2µM*	2.2	-2.2%	-7.1%
NNc1ccccc1C(F)(F)F	8.5%	/	/	-26.6	17.8µM*	/
CCCC(C)c1nnc(NC(=O)C(=O)OCC)s1 (stereo not drawn)	-8.0%	/	/	5.5	7.94µM*	/
C=CCC(Nc1ccc(OC)cc1)C(=O)OCC (stereo not drawn)	8.5%	/	-0.5%	-0.5	5.9%	/
Cc1ccc(C(=O)CNc2cccc(Cl)c2)cc1	4.8%	25.7	-8.6%	12.3	22.4µM*	-15.0%
CC(=O)Nc1ccc(S(=O)(=O)NCC(=O)OCC(=O)N2CCN(c3ccccc3)CC2)cc1	0.4%	49.9	-0.3%	1.8	20µM*	3.5%
Cc1noc(C)c1-c1ccc2ncnc(N(C)C)c2c1	8.6%	/	/	/	-8.7%	/
Cc1cc(NC(=O)CSc2ccc3nnc(-c4cccs4)n3n2)no1	2.2%	-105.7*	-13.3%	4.3	0.9%	-1.6%
Cc1ccc(NC(=O)CNC(=O)c2ccccc2F)cc1Cl	7.9%	?	-6.0%	-4.3	3.7%	14.2%
CN(C)c1ccc(C2N(c3ccc(Cl)cc3)C(=O)C3CCCN32)cc1 (stereo not drawn)	-4.5%	-14.2	-15.7%	-0.9	0.794µM*	3.5%
Cc1ccc(-c2ccc(/C=C/C(=O)c3ccccc3)o2)cc1	-10.4%	?	14.1µM*	8.2	3.16µM*	-18.0%
COc1ccc(-c2ccc(SCC(=O)Nc3cccc(C(C)=O)c3)nn2)cc1OC	9.2%	/	/	-8.2	-5.2%	/
NCCC[C@@H](CC(=O)N[C@@H]1CCCC[C@H]1C(=O)N[C@H](CC(=O)N[C@@H](CCC(=O)O)CC(=O)O)Cc1ccccc1)NC(=O)C[C@H](Cc1c[nH]c2ccccc12)NC(=O)[C@@H]1CNCC[C@H]1N	-5.4%	/	-4.5%	-2.4	-6.2%	0.4%
CC1CCN(C(=O)c2scc3c2OCCO3)CC1	-12.3%	-23.3	15.8µM*	1.8	-2.0%	-4.7%
CC(=O)N1CCCc2cc(S(=O)(=O)NC(C(=O)NC(C)c3ccccc3)C(C)C)ccc21 (stereo not drawn)	16.2%	?	-4.3%	6.7	3.16µM*	-3.6%
COC(C(C)/C=C/CC(=O)OCCCc1ccccc1)C1CCCCC1 (stereo not drawn)	3.3%[17.5 µM]	/	/	/	7.8%[13.5 µM]	/
CCC(C)(C)NC(=O)Cn1c(-c2ccc(C)cc2)noc1=O	0.2%	/	/	-10.1	/	/
CC(C)CO/N=C1/C[C@@H](O)[C@@H](O)[C@@H]2[C@@H]3C(=O)N(C4CCCCC4)C(=O)[C@H]3CC[C@H]12	-5.8%[17.5 µM]	/	/	/	-1.8%[13.5 µM]	/
COc1ccc(-c2cc(C(=O)N3CCc4ccccc4C3)no2)cc1OC	6.3%	43.1	11.2µM*	-4.8	?	-12.3%
COC(=O)c1cc(C(=O)OC)cc(-n2c(C)cc(C=O)c2C)c1	-4.8%	/	/	7.7	?	/
CCCC(=O)OCC(=O)Nc1ccc2c(c1)OCO2	4.1%	/	/	10.7	?	/
CN1CCN(c2ncc3ncc(=O)n(C4CC4)c3n2)CC1	-5.0%	/	/	/	?	/
CC1=NNC(=O)/C1=C\c1cn(-c2ccccc2)nc1-c1ccccc1	-7.0%	/	/	1.7	-8.8%	/
O=C(NC(=S)N1CCN(c2ccccn2)CC1)c1ccccc1	-6.3%	-91.7*	-8.9%	8.3	-13.2%	-3.3%
COc1ccc([C@@H](Nc2ccccn2)c2cc(C(C)(C)C)cc(C(C)(C)C)c2O)cc1	/	/	-2.4%	/	11.0%[13.5 µM]	-1.1%[11.4 µM]
CCOC(=O)C(O)(CC(=O)c1ccc(OC)cc1)C(F)(F)F (stereo not drawn)	0.9%	-81.0*	-3.7%	-1.6	?	1.5%
Cc1nnsc1C(=O)NNc1ccc(C(C)C)cc1	4.1%	/	/	-1.3	?	/
COc1ccc(Nc2ccncc2[N+](=O)[O-])cc1	-1.4%	/	/	2.6	-6.9%	/
O=C(Nc1ccccc1)NC1CCN(Cc2nnnn2C2CCCCC2)CC1	-6.6%	-14.7	-11.1%	-0.2	14.1µM*	0.1%
